# Experiments:
# Assay in all cases: DAPPL (digital affinity profiling via proximity ligation, sequencing); 10 mM Tris-HCl pH 7.5, 50 mM NaCl, 1 mM DTT, 4% glycerol, room temperature, 30 min; GST-TFs on glutathione beads, 16-mer random dsDNA library, 0.1% formaldehyde crosslink after washing; high values mean tight binding
# FLI1 = target: T1, FLI1 (Homo sapiens, UniProt Q01543 1-452); details: protein: recombinant; tags: N-terminal GST; dsDNA, one strand shown
# T1 sequence: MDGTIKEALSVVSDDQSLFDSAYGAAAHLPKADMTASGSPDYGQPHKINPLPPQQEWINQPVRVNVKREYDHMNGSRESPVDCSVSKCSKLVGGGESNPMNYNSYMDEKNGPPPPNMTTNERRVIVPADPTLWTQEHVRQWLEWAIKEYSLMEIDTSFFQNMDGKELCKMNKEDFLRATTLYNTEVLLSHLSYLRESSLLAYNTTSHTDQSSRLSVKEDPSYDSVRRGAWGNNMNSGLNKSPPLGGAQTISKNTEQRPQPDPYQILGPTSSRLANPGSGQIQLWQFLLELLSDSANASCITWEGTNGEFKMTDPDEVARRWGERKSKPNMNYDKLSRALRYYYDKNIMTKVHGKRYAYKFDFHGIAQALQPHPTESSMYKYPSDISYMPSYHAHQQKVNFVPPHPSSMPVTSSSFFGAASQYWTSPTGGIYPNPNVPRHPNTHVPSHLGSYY
# How it was run: (§1)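 Human transcription factors carrying a GST fusion were produced in yeast, bound to glutathione beads, tagged with DNA barcodes and pooled together with a tag-only sample. Each pool was held with 200 nmole of a random double-stranded 16-mer DNA library in Tris/NaCl/DTT/glycerol buffer for 30 min at room temperature, then washed, crosslinked in 0.1% formaldehyde, proximity-ligated with BsaI/T4 ligase (1 h, 37 °C), PCR-amplified and sequenced on an Illumina NextSeq500. Binding signal is the read frequency of each hexamer for a given factor divided by its frequency in the tag-only sample.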
# ELK1 = target: T2, ELK1 (Homo sapiens, UniProt P19419 1-428); details: protein: recombinant; tags: N-terminal GST; dsDNA, one strand shown
# T2 sequence: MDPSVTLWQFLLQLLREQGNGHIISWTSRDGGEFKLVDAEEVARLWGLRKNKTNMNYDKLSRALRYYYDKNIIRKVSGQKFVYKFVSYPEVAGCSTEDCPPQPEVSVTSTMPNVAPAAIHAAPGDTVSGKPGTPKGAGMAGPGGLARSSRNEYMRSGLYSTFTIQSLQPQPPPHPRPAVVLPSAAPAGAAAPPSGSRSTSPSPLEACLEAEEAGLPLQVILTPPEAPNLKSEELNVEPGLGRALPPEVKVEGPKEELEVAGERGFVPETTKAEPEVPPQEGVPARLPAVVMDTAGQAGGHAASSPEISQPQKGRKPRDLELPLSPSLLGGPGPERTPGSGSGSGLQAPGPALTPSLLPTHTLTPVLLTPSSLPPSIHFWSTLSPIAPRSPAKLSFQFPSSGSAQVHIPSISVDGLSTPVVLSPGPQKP
# How it was run: as §1
# GABPA = target: T3, GABPA (Homo sapiens, UniProt Q06546 1-454); details: protein: recombinant; tags: N-terminal GST; dsDNA, one strand shown
# T3 sequence: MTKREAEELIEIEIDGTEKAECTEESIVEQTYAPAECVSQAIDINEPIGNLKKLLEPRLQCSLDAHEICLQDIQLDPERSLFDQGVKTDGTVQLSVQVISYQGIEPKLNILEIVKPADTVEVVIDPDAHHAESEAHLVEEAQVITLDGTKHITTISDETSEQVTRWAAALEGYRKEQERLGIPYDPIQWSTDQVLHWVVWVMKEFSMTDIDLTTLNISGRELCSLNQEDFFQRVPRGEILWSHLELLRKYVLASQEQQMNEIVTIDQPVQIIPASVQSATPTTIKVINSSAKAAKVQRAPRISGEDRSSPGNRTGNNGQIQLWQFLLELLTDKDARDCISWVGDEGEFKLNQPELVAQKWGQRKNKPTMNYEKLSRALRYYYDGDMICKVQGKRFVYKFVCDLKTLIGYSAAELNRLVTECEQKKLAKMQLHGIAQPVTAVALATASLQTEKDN
# How it was run: as §1
# ERG = target: T4, ERG (Homo sapiens, UniProt P11308 1-479); details: protein: recombinant; tags: N-terminal GST; dsDNA, one strand shown
# T4 sequence: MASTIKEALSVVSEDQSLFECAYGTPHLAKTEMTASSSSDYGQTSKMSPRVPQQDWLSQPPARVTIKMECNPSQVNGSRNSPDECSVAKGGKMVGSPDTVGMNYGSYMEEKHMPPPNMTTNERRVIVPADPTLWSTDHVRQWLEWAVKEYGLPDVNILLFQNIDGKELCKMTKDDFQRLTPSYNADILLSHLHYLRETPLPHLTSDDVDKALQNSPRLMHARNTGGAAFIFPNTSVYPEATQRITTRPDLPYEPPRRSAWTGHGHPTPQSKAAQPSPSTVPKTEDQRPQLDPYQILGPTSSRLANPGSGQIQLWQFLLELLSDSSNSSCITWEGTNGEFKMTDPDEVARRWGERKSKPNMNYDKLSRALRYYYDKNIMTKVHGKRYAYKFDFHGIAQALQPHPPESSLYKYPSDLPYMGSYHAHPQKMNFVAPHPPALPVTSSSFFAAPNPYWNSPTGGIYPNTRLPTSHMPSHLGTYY
# How it was run: as §1
# ELF1 = ELF1 (Homo sapiens, UniProt P32519 1-619); details: protein: recombinant; tags: N-terminal GST; dsDNA, one strand shown
# How it was run: as §1
# EHF = target: T5, EHF (Homo sapiens, UniProt Q9NZC4 1-300); details: protein: recombinant; tags: N-terminal GST; dsDNA, one strand shown
# T5 sequence: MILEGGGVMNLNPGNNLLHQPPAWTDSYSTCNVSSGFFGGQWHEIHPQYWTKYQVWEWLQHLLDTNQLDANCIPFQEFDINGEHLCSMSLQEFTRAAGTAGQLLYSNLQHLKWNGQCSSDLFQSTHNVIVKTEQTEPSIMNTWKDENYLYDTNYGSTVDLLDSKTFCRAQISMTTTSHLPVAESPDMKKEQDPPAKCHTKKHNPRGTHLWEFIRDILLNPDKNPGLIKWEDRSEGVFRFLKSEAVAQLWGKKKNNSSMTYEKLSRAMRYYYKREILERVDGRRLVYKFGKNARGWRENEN
# How it was run: as §1
# SPIB = SPIB (Homo sapiens, UniProt Q01892 1-262); details: protein: recombinant; tags: N-terminal GST; dsDNA, one strand shown
# How it was run: as §1
# FEV = target: T6, FEV (Homo sapiens, UniProt Q99581 1-238); details: protein: recombinant; tags: N-terminal GST; dsDNA, one strand shown
# T6 sequence: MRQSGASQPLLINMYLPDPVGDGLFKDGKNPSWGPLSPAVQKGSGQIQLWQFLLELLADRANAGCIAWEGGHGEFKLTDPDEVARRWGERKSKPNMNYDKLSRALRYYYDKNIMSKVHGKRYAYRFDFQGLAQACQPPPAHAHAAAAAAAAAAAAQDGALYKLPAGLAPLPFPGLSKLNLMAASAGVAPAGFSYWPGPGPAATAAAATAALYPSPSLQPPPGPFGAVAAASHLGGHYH
# How it was run: as §1
# ETV5 = ETV5 (Homo sapiens, UniProt P41161 1-510); details: protein: recombinant; tags: N-terminal GST; dsDNA, one strand shown
# How it was run: as §1
# HSF1 = HSF1 (Homo sapiens, UniProt Q00613 1-529); details: protein: recombinant; tags: N-terminal GST; chain copies: 3; dsDNA, one strand shown
# How it was run: as §1
# SPIC = target: T7, SPIC (Homo sapiens, UniProt Q8N5J4 1-248); details: protein: recombinant; tags: N-terminal GST; dsDNA, one strand shown
# T7 sequence: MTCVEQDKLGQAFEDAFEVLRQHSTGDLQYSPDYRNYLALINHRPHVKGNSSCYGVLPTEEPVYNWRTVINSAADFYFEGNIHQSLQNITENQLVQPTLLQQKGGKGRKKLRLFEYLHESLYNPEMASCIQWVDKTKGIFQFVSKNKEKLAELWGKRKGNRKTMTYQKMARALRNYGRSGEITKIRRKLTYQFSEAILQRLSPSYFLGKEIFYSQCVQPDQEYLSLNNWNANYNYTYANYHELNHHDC
# How it was run: as §1
# ELF4 = ELF4 (Homo sapiens, UniProt Q99607 1-663); details: protein: recombinant; tags: N-terminal GST; dsDNA, one strand shown
# How it was run: as §1
# ELK4 = target: T8, ELK4 (Homo sapiens, UniProt P28324-2 1-405); details: protein: recombinant; tags: N-terminal GST; dsDNA, one strand shown
# T8 sequence: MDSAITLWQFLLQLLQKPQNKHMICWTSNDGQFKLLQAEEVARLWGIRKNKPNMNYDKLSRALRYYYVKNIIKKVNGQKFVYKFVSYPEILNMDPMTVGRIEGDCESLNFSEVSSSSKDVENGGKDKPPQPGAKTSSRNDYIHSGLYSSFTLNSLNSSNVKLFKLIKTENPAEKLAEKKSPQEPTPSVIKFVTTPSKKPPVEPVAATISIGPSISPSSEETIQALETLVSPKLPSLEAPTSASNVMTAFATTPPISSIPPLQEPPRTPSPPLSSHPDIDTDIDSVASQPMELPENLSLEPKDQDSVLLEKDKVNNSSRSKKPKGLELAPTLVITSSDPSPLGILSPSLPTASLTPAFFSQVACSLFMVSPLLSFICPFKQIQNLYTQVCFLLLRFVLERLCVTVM
# How it was run: as §1
# ETV2 = target: T9, ETV2 (Homo sapiens, UniProt O00321 1-342); details: protein: recombinant; tags: N-terminal GST; dsDNA, one strand shown
# T9 sequence: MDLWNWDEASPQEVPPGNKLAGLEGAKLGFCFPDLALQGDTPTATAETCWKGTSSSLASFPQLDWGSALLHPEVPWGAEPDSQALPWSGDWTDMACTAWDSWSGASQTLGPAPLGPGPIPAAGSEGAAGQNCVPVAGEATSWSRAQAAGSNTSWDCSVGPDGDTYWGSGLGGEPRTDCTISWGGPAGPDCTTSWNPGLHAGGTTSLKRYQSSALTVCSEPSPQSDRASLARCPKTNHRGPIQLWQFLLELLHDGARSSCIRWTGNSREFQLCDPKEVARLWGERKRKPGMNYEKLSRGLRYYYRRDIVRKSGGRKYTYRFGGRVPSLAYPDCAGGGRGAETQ
# How it was run: as §1
# ELF3 = target: T10, ELF3 (Homo sapiens, UniProt P78545 1-371); details: protein: recombinant; tags: N-terminal GST; dsDNA, one strand shown
# T10 sequence: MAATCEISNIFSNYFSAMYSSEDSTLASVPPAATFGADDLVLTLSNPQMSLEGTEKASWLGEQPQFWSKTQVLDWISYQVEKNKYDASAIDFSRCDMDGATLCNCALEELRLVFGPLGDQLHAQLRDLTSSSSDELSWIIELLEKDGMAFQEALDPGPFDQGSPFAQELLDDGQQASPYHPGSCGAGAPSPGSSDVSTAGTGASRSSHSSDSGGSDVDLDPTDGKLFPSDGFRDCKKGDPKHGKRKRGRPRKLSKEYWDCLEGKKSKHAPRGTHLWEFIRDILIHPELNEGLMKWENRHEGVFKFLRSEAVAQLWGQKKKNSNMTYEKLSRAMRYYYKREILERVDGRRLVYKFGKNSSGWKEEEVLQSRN
# How it was run: as §1
# ETV1 = ETV1 (Homo sapiens, UniProt P50549 1-477); details: protein: recombinant; tags: N-terminal GST; dsDNA, one strand shown
# How it was run: as §1
# Chain of ELF1 (P32519 whole entry): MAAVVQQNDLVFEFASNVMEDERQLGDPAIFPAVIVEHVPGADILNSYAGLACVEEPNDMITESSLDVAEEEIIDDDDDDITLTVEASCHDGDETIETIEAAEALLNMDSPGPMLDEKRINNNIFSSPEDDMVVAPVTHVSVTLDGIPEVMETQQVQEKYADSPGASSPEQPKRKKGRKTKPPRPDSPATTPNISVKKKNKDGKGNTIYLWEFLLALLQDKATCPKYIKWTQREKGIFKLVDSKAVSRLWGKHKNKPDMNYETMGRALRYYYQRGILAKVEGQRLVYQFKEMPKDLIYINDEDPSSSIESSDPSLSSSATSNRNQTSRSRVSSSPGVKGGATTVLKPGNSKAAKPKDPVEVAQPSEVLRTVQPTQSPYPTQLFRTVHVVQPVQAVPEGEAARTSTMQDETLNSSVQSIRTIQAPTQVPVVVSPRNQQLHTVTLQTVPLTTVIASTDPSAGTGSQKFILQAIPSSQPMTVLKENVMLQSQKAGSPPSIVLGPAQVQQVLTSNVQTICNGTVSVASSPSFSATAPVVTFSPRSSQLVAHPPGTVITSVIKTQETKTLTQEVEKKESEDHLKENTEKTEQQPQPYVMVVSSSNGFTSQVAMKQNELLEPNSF
# Chain of ETV1 (P50549 whole entry): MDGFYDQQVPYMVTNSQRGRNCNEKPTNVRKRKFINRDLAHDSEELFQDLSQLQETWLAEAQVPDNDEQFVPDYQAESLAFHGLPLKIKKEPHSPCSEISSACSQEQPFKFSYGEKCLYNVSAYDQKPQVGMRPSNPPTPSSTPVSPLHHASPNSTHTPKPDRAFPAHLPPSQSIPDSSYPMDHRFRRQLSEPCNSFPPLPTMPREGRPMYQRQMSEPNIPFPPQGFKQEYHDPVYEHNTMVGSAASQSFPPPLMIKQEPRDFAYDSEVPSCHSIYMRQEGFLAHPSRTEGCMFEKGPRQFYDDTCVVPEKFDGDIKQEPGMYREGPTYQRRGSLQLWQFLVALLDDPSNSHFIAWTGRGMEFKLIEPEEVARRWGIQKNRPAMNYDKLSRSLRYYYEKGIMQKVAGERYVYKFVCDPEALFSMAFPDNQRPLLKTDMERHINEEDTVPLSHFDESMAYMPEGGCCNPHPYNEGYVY
# Chain of ELF4 (Q99607 whole entry): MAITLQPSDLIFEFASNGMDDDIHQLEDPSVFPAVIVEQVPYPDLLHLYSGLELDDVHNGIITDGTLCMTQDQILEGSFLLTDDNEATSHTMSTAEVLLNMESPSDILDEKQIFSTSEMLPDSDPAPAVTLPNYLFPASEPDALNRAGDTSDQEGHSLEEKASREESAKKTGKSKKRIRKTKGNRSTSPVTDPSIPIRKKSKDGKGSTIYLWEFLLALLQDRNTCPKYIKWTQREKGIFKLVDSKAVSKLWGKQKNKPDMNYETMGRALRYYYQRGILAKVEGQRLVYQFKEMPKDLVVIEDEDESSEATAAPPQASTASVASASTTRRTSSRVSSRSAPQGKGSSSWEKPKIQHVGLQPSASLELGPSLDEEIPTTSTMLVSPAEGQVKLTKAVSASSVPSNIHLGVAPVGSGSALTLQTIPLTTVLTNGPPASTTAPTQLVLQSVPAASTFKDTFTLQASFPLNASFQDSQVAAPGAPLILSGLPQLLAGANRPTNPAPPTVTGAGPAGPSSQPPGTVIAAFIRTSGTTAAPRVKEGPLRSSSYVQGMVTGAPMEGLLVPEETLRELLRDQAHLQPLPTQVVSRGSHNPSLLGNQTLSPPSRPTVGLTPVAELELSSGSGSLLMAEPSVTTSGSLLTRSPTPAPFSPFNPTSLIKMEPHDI
# Chain of SPIB (Q01892 whole entry): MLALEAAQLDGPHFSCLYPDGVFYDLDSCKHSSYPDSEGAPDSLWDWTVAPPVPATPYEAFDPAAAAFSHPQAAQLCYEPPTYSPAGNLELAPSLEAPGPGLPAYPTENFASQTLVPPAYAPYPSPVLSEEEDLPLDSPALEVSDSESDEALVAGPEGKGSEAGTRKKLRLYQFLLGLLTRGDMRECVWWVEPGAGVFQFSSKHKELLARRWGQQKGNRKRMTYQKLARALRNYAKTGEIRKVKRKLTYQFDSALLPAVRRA
# Chain of HSF1 (Q00613 whole entry): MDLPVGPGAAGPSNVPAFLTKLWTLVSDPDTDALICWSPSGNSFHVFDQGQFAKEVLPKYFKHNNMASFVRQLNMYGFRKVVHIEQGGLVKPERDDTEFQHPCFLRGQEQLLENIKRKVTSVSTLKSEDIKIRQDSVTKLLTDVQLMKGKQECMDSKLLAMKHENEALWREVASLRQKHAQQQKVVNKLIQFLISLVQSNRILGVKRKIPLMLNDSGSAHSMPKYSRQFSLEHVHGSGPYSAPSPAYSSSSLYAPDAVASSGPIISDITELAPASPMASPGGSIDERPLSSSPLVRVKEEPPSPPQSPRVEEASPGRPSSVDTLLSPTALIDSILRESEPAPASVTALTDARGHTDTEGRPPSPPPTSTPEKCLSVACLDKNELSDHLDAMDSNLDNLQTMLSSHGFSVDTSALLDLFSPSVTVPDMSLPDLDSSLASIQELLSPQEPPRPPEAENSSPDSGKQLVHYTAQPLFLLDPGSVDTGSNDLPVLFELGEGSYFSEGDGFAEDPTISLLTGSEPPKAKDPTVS
# Chain of ETV5 (P41161 whole entry): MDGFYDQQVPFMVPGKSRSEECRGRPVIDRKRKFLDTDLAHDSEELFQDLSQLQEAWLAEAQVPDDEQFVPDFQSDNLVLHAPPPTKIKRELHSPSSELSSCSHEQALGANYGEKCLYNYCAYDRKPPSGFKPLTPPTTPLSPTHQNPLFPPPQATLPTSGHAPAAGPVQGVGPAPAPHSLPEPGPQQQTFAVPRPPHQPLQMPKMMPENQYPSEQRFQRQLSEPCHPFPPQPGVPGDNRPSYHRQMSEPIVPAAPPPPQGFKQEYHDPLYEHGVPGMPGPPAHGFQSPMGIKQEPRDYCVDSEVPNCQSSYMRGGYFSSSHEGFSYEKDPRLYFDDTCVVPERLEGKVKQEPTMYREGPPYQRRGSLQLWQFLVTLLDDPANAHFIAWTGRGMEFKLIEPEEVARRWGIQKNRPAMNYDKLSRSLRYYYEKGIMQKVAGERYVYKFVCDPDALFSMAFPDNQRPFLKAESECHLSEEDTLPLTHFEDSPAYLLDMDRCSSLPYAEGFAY
sequence,measurement,setting,value
AAGCAA,binding signal,FLI1,"1.03 fold enrichment (6-mer frequency, TF over GST control)"
same,binding signal,ELK1,"1.08 fold enrichment (6-mer frequency, TF over GST control)"
same,binding signal,GABPA,"1.07 fold enrichment (6-mer frequency, TF over GST control)"
same,binding signal,ERG,"1.02 fold enrichment (6-mer frequency, TF over GST control)"
same,binding signal,ELF1,"1.06 fold enrichment (6-mer frequency, TF over GST control)"
same,binding signal,EHF,"1.02 fold enrichment (6-mer frequency, TF over GST control)"
same,binding signal,SPIB,"1.02 fold enrichment (6-mer frequency, TF over GST control)"
same,binding signal,FEV,"1.05 fold enrichment (6-mer frequency, TF over GST control)"
same,binding signal,ETV5,"1.11 fold enrichment (6-mer frequency, TF over GST control)"
same,binding signal,HSF1,"1.04 fold enrichment (6-mer frequency, TF over GST control)"
same,binding signal,SPIC,"1.03 fold enrichment (6-mer frequency, TF over GST control)"
same,binding signal,ELF4,"1.06 fold enrichment (6-mer frequency, TF over GST control)"
same,binding signal,ELK4,"1.08 fold enrichment (6-mer frequency, TF over GST control)"
same,binding signal,ETV2,"1.01 fold enrichment (6-mer frequency, TF over GST control)"
same,binding signal,ELF3,"1.09 fold enrichment (6-mer frequency, TF over GST control)"
same,binding signal,ETV1,"1.08 fold enrichment (6-mer frequency, TF over GST control)"

# Reference: paper PMC7862700, “An all-to-all approach to the identification of sequence-specific readers for epigenetic DNA modifications on cytosine”
